Measurements: PubChem BioAssay (NCI)
Compounds without any hit were thinned out: in the full panel of roughly 83,000, 20% have a hit.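 Step 1: grow cells in 96-well plates. Step 2: add test compound at a single concentration. Step 3: incubate 48 h. Step 4: record percent growth.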 A number with no mark means an inactive call. Active and inactive are the calls of the source. How the source made its calls: active means growth percent below 10; inactive means the rest.

Assays:
Assay in all cases: NCI-60 one-dose screen, 48 h (100 = growth as untreated, 0 = no growth, -100 = all killed)
Details in all cases: 10 µM unless noted
DU-145 prostate = test system: DU-145 prostate
K-562 leukemia = test system: K-562 leukemia
MALME-3M melanoma = test system: MALME-3M melanoma
MDA-MB-231 breast = test system: MDA-MB-231 breast
RXF 393 renal = test system: RXF 393 renal
SF-268 CNS = test system: SF-268 CNS
SF-295 CNS = test system: SF-295 CNS
SF-539 CNS = test system: SF-539 CNS
UACC-257 melanoma = test system: UACC-257 melanoma
M14 melanoma = test system: M14 melanoma
HCT-15 colon = test system: HCT-15 colon
HT29 colon = test system: HT29 colon
SNB-75 CNS = test system: SNB-75 CNS
SNB-19 CNS = test system: SNB-19 CNS
U251 CNS = test system: U251 CNS
PC-3 prostate = test system: PC-3 prostate
SK-MEL-5 melanoma = test system: SK-MEL-5 melanoma
UACC-62 melanoma = test system: UACC-62 melanoma
LOX IMVI melanoma = test system: LOX IMVI melanoma
SK-MEL-28 melanoma = test system: SK-MEL-28 melanoma

SMILES	growth (DU-145 prostate)	growth (K-562 leukemia)	growth (MALME-3M melanoma)	growth (MDA-MB-231 breast)	growth (RXF 393 renal) [%]	growth (SF-268 CNS) [%]	growth (SF-295 CNS)	growth (SF-539 CNS)	growth (UACC-257 melanoma)	growth (M14 melanoma)	growth (HCT-15 colon)	growth (HT29 colon)	growth (SNB-75 CNS)	growth (SNB-19 CNS)	growth (U251 CNS)	growth (PC-3 prostate)	growth (SK-MEL-5 melanoma)	growth (UACC-62 melanoma)	growth (LOX IMVI melanoma)	growth (SK-MEL-28 melanoma)
NC1=C(c2nn[nH]n2)C(c2ccccc2Cl)c2ccc3ccccc3c2O1 (stereo not given)	93.4%	22.6%	64%	63.7%	79.3	73.2	88.9%	79.2%	84.7%	61.3%	46.8%	132%	56.7%	79.2%	77.8%	57.5%	58%	71.2%	77.8%	75.6%
CC1Cc2ccccc2N1NC(=O)c1ccc(Cl)c(S(N)(=O)=O)c1 (stereo not given)	108%	103%	94.2%	104%	108	106	101%	105%	102%	98.2%	106%	99.9%	90.4%	102%	100%	88%	101%	99.4%	96.2%	104%
COc1ccc(OC)c(/C=C/c2nnc(Nc3ccccc3)o2)c1	93.3%	83.2%	116%	95%	93.6	98.5	91.1%	103%	117%	110%	90.5%	93.6%	82.1%	96.9%	98%	93.8%	90%	92.1%	99.5%	108%
COc1cc2cc(Oc3ccc(NC(=O)Nc4ccc(Cl)c(Cl)c4)cc3)c(C)nc2cc1OCCN1CCOCC1	99.6%	39.2%	92.2%	97.1%	84	94.3	80.1%	93.6%	74.3%	101%	88.9%	90.1%	92.9%	90.5%	96.6%	76.7%	50.8%	77.8%	93.5%	101%
NC(=O)C1(Nc2ccc(Br)cc2)CCCC1	119%	116%	108%	101%	115	106	106%	89.8%	101%	97.1%	107%	102%	93.2%	105%	97.5%	94.3%	103%	96.4%	103%	106%
CC(C)n1cnc2c(Nc3cccc(Cl)c3)nc(N[C@H]3CCCC[C@@H]3N)nc21	49.7%	35.5%	45.5%	32.6%	53.2	46.5	76.3%	71.3%	64.1%	40.9%	58.1%	11.3%	32.8%	59.7%	57.3%	54.3%	53.3%	68.3%	45.2%	61.7%
CCOC(=O)Cn1c(=O)c2c(c3ccccc3n2C)n2nnc(-c3ccccc3)c12	111%	84.8%	118%	103%	108	95.2	110%	102%	102%	97.6%	112%	100%	94.2%	104%	107%	103%	98.4%	102%	91.1%	107%
COc1cc(/C=C/C(=O)/C=C/c2cc(OC)c3c(c2OC)OCO3)c(OC)c2c1OCO2	28.3%	12.4%	46.7%	46%	16.6	48.7	89.7%	29.4%	54.1%	31.7%	31.9%	68.5%	33.4%	55.4%	11.5%	41%	45.1%	25.5%	32.9%	55.6%
CSc1ncccc1C(=O)OCC(=O)Nc1oc(C)c2c(C)n[nH]c(=O)c12	103%	87.8%	106%	109%	92.1	105	95%	99.7%	103%	110%	103%	116%	85.3%	101%	102%	84.8%	103%	94.4%	94.5%	109%
Brc1c[n+](Cc2ccc3ccccc3c2)cn1Cc1ccc2ccccc2c1	38.5%	10.5%	-4.88% (active)	8.23% (active)	21.6	14.5	49.6%	40.1%	-35.4% (active)	1.8% (active)	93.6%	7.66% (active)	-30.8% (active)	17.3%	21.5%	8.5% (active)	-85.2% (active)	-59.8% (active)	-89% (active)	-3.7% (active)
COc1cc2cc(Oc3ccc(NC(=O)Nc4ccc(F)c(C(F)(F)F)c4)cc3)c(C)nc2cc1OCCN1CCOCC1	23.3%	9.96% (active)	22.7%	39.6%	40.3	32.1	0.809% (active)	45.1%	12%	16.7%	13.6%	8.41% (active)	51.6%	25.1%	13.6%	5.95% (active)	-37.6% (active)	33.9%	12.8%	43.1%
NCCCNc1nc2ccccc2c2c(=O)c3cc(OC(F)(F)F)ccc3sc12	-10.7% (active)	-34.7% (active)	80.9%	-43.2% (active)	60.7	51	33.4%	-72% (active)	104%	-26.4% (active)	-78.1% (active)	-32.9% (active)	58.6%	7.57% (active)	-63% (active)	42.9%	59.9%	88.9%	-97.3% (active)	84.7%
COc1ccc(CNC(=O)C(=O)[C@H](Cc2ccccc2)NC(=O)c2[nH]c3ccccc3c(=O)c2C)cc1	104%	92.9%	107%	95.6%	104	101	103%	98.7%	98.9%	99.6%	103%	108%	87.4%	100%	100%	95.1%	100%	95.6%	102%	103%
Oc1ccc(CCl)c2cccnc12	88.1%	43.9%	37.3%	94.5%	75.7	73.2	99%	90.3%	24.9%	61.6%	36.6%	104%	64.7%	80.6%	59.7%	83.6%	89.9%	100%	55%	82.9%
c1ccc(Cc2nn3cc(-c4ccccc4)nc3s2)cc1	99%	93.8%	111%	109%	129	98	97.8%	106%	108%	90.3%	95.1%	94.9%	102%	103%	107%	93.7%	101%	82.6%	86.2%	109%
COc1ccn2c(C(C)=O)cc(C(=O)c3ccc4c(c3)Sc3ccccc3N4)c2c1	-18.3% (active)	7.02% (active)	85.9%	-17.2% (active)	51.9	22.2	13.9%	-11.8% (active)	52%	9.58% (active)	15%	-0.653% (active)	21.1%	40.3%	17.9%	23.8%	-39.7% (active)	35.9%	19.7%	46.7%
